{"source": "PubChem BioAssay"}
{"assay": "probe aNOTCH3 binding on compound microarray – biochemical, small-molecule microarray, 635/667 nm fluorescence, primary screen (AID 1120);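 further: probe is a biotin-tagged antibody raised against NOTCH3 rather than NOTCH3 protein; score merges spot fluorescence near 667 nm with spot signal to noise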", "conditions": "higher = more signal"}
{"smiles": "C=C(COC)/C(=C/C[C@H](OC(=O)c1ccncc1)c1ccc(OCCO)cc1)c1cnc2ccccc2c1", "composite z-score": 0.227}
{"smiles": "COc1ccc(C#Cc2ccc3c(c2)[C@]2(C(=O)N3)[C@H](c3ccccc3OCCO)N3[C@H](c4ccccc4)[C@H](c4ccccc4)OC(=O)[C@H]3[C@@H]2C(=O)O)cc1", "composite z-score": 0.671}
{"smiles": "C=CC[C@]1(C(=O)N2CCCCC2)N=C(c2ccc(OCCCO)cc2)O[C@H]1c1ccccc1", "composite z-score": 0.748}
{"smiles": "COCCOC(=O)N1C(=O)[C@@]2(c3cc(C#Cc4ccc(OC)cc4)ccc31)[C@H](C(N)=O)[C@H]1C(=O)O[C@H](c3ccccc3)[C@H](c3ccccc3)N1[C@@H]2c1ccccc1OCCO", "composite z-score": 0.293}
{"smiles": "O=C1OCCC/C=C\\[C@H]2OC34C=CCN(Cn5nnc6ccccc65)C(=O)[C@H]3N(CCO)C(=O)[C@@H]4C12", "note": "(some centres undefined)", "composite z-score": 0.0004}
{"smiles": "C=CCN1C(=O)[C@@]2(O[C@@H](CCO)[C@H]([Si](C)(C)c3ccc(OC)cc3)[C@H]2C)c2cc(NC(=O)c3ccc(OC)cc3)ccc21", "composite z-score": -0.0006}
{"smiles": "COc1ccc(C(O)C2C=CC3C(=O)N(c4ccccc4)C(=O)C3N2Nc2ccccc2F)cc1OCc1ccccc1", "note": "(centres undefined)", "composite z-score": 0.837}
{"smiles": "CCCCCN1CC=CC23O[C@@H]4/C=C\\CCCOC(=O)C4[C@H]2C(=O)N(CCCO)[C@@H]3C1=O", "note": "(some centres undefined)", "composite z-score": -0.095}
{"smiles": "CN(C)C(=O)[C@@]1(Cc2ccccc2)N=C(c2ccc(OCCCO)cc2)O[C@H]1c1ccccc1N=[N+]=[N-]", "composite z-score": 0.516}
{"smiles": "O=C1OCC=C[C@H]2OC34C=CCN(CCN5CCOCC5)C(=O)[C@H]3N(CCCO)C(=O)[C@@H]4[C@@H]12", "note": "(some centres undefined)", "composite z-score": -0.206}
{"smiles": "CN(C)C(=O)[C@]1(Cc2ccccc2N=[N+]=[N-])N=C(c2ccc(OCCCO)cc2)O[C@@H]1c1ccccc1", "composite z-score": 0.0522}
{"smiles": "COc1ccc(C(=O)Nc2ccc(CN3C(=O)[C@@]4(O[C@@H](CCO)[C@H]([Si](C)(C)c5ccc(OC)cc5)[C@H]4C)c4ccccc43)cc2)cc1", "composite z-score": 0.0034}
{"smiles": "CCOC(=O)C[C@H]1[C@H](OC(=O)Cc2ccc3c(c2)OCO3)[C@@H](NC(=O)c2ccc3ccccc3c2)c2cc(OCCCO)ccc2N1C(=O)c1ccccc1", "composite z-score": -0.0077}
{"smiles": "COc1ccc(C(=O)O[C@H]2CC[C@]3(C)C4=C(CCC3C2(C)C)[C@]2(C)CC[C@H]([C@H](C)CCCC(C)C)[C@@]2(C)CC4)cc1", "note": "(some centres undefined)", "composite z-score": 0.236}
{"smiles": "CN1C(=O)[C@]2(Cc3ccccc3)N=C(c3ccc(OCCCO)cc3)O[C@@H]2c2ccccc21", "composite z-score": 0.0927}
{"smiles": "COc1ccc(CCNC(=O)[C@@]2(C)c3ccccc3C(=O)N(Cc3cc(F)cc(C(F)(F)F)c3)[C@H]2c2ccc(CO)cc2)cc1", "composite z-score": -0.189}
{"smiles": "COc1ccc(C(O)C2C=CC3C(=O)NC(=O)C3N2Nc2ccccn2)cc1", "note": "(centres undefined)", "composite z-score": 0.0256}
{"smiles": "CN(C)CCCC[C@@H]1NC(=O)[C@H]2C[C@@H](C(=O)NCCCCCNC(=O)CS)[C@@H](c3cccc(OCCO)c3)N2C1=O", "composite z-score": -0.239}
{"smiles": "COC(=O)[C@@]1(Cc2ccc(OC)cc2)[C@H]2c3cc(C(=O)N(C)C)n(Cc4cccc5ccccc45)c3C[C@H]2CN1C(=O)c1ccccc1", "composite z-score": 0.726}
{"smiles": "C#CCN(Cc1ccccc1Br)C(/C=C/c1ccccc1)CO", "note": "(centres undefined)", "composite z-score": -0.212}
{"smiles": "COCCOC(=O)N1C(=O)[C@@]2(c3cc(C#CCCO)ccc31)[C@H](C(=O)Nc1nc3ccccc3s1)[C@H]1C(=O)O[C@H](c3ccccc3)[C@H](c3ccccc3)N1[C@@H]2c1ccc(OCCO)cc1", "composite z-score": 0.286}
{"smiles": "CCOC(=O)C[C@H]1[C@H](OC(=O)c2ccc(C(=O)c3ccccc3)cc2)[C@@H](NC(=O)c2ccc(-c3ccccc3)cc2)c2cc(OCCCO)ccc2N1C(=O)c1ccccc1", "composite z-score": -0.0411}
{"smiles": "COc1ccc([Si](C)(C)[C@@H]2[C@@H](CC(=O)N3Cc4ccccc4C[C@H]3CO)O[C@]3(C(=O)N(C)c4c(Br)cc(C)cc43)[C@H]2C)cc1", "composite z-score": 0.0562}
{"smiles": "O=C1OCCC=C[C@H]2OC34C=CCN(CCN5CCOCC5)C(=O)[C@H]3N(CCCCCCO)C(=O)[C@@H]4C12", "note": "(some centres undefined)", "composite z-score": -0.274}
{"assay": "probe aNOTCH2 binding on compound microarray – biochemical, small-molecule microarray, 635/667 nm fluorescence, primary screen (AID 1121);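 further: score merges feature fluorescence read at 667 nm with its signal to noise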", "conditions": "higher = more signal"}
{"smiles": "COc1ccc(C(=O)Nc2ccc(CN3C(=O)[C@@]4(O[C@@H](CC(=O)N5CCC[C@H]5CO)[C@H]([Si](C)(C)c5ccc(OC)cc5)[C@H]4C)c4ccccc43)cc2)cc1", "composite z-score": -0.0389}
{"smiles": "CN1C(=O)C2C=CC(C(O)C3=C[C@H]4C[C@@H](C3)C4(C)C)N(Nc3ccccc3)C2C1=O", "note": "(some centres undefined)", "composite z-score": -0.0712}
{"smiles": "CS(=O)(=O)CCOC(=O)C1=CC(CCCO)=CC(c2ccc(CN3CCCC3)cc2)N(Cc2cc3c(cc2Br)OCO3)C=C1C(=O)OCCS(C)(=O)=O", "note": "(centres undefined)", "composite z-score": -0.0163}
{"smiles": "COC(=O)[C@@]1(Cc2ccc(OC)cc2)[C@H]2c3cc(C(=O)N4CCCC4)n(Cc4ccccc4)c3C[C@H]2CN1C(=O)c1ccccc1", "composite z-score": 1.06}
{"smiles": "C[N+](C)(C)CCCCNC(=O)[C@H]1C[C@H]2C(=O)N[C@@H](Cc3ccccc3)C(=O)N2[C@H]1c1ccc(O)cc1", "composite z-score": -0.167}
{"smiles": "C[C@]1(C(=O)NC2CC2)c2ccccc2C(=O)N(Cc2cc(C(F)(F)F)cc(C(F)(F)F)c2)[C@H]1c1ccc(CO)cc1", "composite z-score": -0.0712}
{"smiles": "CCCC#C[Si](O[C@H](CC)c1cn([C@H](CO)Cc2ccccc2)nn1)(C(C)C)C(C)C", "composite z-score": -0.0986}
{"smiles": "CC(=O)N1Cc2ccccc2C[C@@]2(COC(c3ccc(OCCCO)cc3)=N2)C1=O", "composite z-score": 0.16}
{"smiles": "CC(C)(C)OC(=O)CC[C@@]1(C(=O)NCCN2CCOCC2)N=C(c2ccc(OCCCO)cc2)O[C@@H]1c1ccccc1N=[N+]=[N-]", "composite z-score": 0.103}
{"smiles": "CN1C(=O)C2C=CC(C(O)c3ccccc3)N(Nc3ccccc3)C2C1=O", "note": "(centres undefined)", "composite z-score": -0.0543}
{"smiles": "CC(=O)n1cc(C(O)C2C=CC3C(=O)N(C)C(=O)C3N2Nc2ccccc2)c2ccccc21", "note": "(centres undefined)", "composite z-score": 0.027}
{"smiles": "C=C(COC)/C(=C/C[C@H](OC(=O)c1ccncc1)c1ccc(OCCO)cc1)c1cnc2ccccc2c1", "composite z-score": -0.0389}
{"smiles": "COc1ccc(C#Cc2ccc3c(c2)[C@]2(C(=O)N3)[C@H](c3ccccc3OCCO)N3[C@H](c4ccccc4)[C@H](c4ccccc4)OC(=O)[C@H]3[C@@H]2C(=O)O)cc1", "composite z-score": 0.114}
{"smiles": "C=CC[C@]1(C(=O)N2CCCCC2)N=C(c2ccc(OCCCO)cc2)O[C@H]1c1ccccc1", "composite z-score": 0.429}
{"smiles": "COCCOC(=O)N1C(=O)[C@@]2(c3cc(C#Cc4ccc(OC)cc4)ccc31)[C@H](C(N)=O)[C@H]1C(=O)O[C@H](c3ccccc3)[C@H](c3ccccc3)N1[C@@H]2c1ccccc1OCCO", "composite z-score": 0.151}
{"smiles": "O=C1OCCC/C=C\\[C@H]2OC34C=CCN(Cn5nnc6ccccc65)C(=O)[C@H]3N(CCO)C(=O)[C@@H]4C12", "note": "(some centres undefined)", "composite z-score": -0.0073}
{"smiles": "C=CCN1C(=O)[C@@]2(O[C@@H](CCO)[C@H]([Si](C)(C)c3ccc(OC)cc3)[C@H]2C)c2cc(NC(=O)c3ccc(OC)cc3)ccc21", "composite z-score": -0.0836}
{"smiles": "COc1ccc(C(O)C2C=CC3C(=O)N(c4ccccc4)C(=O)C3N2Nc2ccccc2F)cc1OCc1ccccc1", "note": "(centres undefined)", "composite z-score": 0.114}
{"smiles": "CCCCCN1CC=CC23O[C@@H]4/C=C\\CCCOC(=O)C4[C@H]2C(=O)N(CCCO)[C@@H]3C1=O", "note": "(some centres undefined)", "composite z-score": -0.104}
{"smiles": "CN(C)C(=O)[C@@]1(Cc2ccccc2)N=C(c2ccc(OCCCO)cc2)O[C@H]1c1ccccc1N=[N+]=[N-]", "composite z-score": -0.0422}
{"smiles": "O=C1OCC=C[C@H]2OC34C=CCN(CCN5CCOCC5)C(=O)[C@H]3N(CCCO)C(=O)[C@@H]4[C@@H]12", "note": "(some centres undefined)", "composite z-score": -0.122}
{"smiles": "CN(C)C(=O)[C@]1(Cc2ccccc2N=[N+]=[N-])N=C(c2ccc(OCCCO)cc2)O[C@@H]1c1ccccc1", "composite z-score": -0.0013}
{"smiles": "COc1ccc(C(=O)Nc2ccc(CN3C(=O)[C@@]4(O[C@@H](CCO)[C@H]([Si](C)(C)c5ccc(OC)cc5)[C@H]4C)c4ccccc43)cc2)cc1", "composite z-score": -0.0999}
{"smiles": "CCOC(=O)C[C@H]1[C@H](OC(=O)Cc2ccc3c(c2)OCO3)[C@@H](NC(=O)c2ccc3ccccc3c2)c2cc(OCCCO)ccc2N1C(=O)c1ccccc1", "composite z-score": -0.14}
{"smiles": "COc1ccc(C(=O)O[C@H]2CC[C@]3(C)C4=C(CCC3C2(C)C)[C@]2(C)CC[C@H]([C@H](C)CCCC(C)C)[C@@]2(C)CC4)cc1", "note": "(some centres undefined)", "composite z-score": -0.149}
{"smiles": "CN1C(=O)[C@]2(Cc3ccccc3)N=C(c3ccc(OCCCO)cc3)O[C@@H]2c2ccccc21", "composite z-score": -0.0734}
{"smiles": "COc1ccc(CCNC(=O)[C@@]2(C)c3ccccc3C(=O)N(Cc3cc(F)cc(C(F)(F)F)c3)[C@H]2c2ccc(CO)cc2)cc1", "composite z-score": -0.054}
{"smiles": "COc1ccc(C(O)C2C=CC3C(=O)NC(=O)C3N2Nc2ccccn2)cc1", "note": "(centres undefined)", "composite z-score": 0.0308}
{"smiles": "CN(C)CCCC[C@@H]1NC(=O)[C@H]2C[C@@H](C(=O)NCCCCCNC(=O)CS)[C@@H](c3cccc(OCCO)c3)N2C1=O", "composite z-score": -0.175}
{"smiles": "COC(=O)[C@@]1(Cc2ccc(OC)cc2)[C@H]2c3cc(C(=O)N(C)C)n(Cc4cccc5ccccc45)c3C[C@H]2CN1C(=O)c1ccccc1", "composite z-score": 0.624}
{"smiles": "C#CCN(Cc1ccccc1Br)C(/C=C/c1ccccc1)CO", "note": "(centres undefined)", "composite z-score": -0.18}
{"smiles": "COCCOC(=O)N1C(=O)[C@@]2(c3cc(C#CCCO)ccc31)[C@H](C(=O)Nc1nc3ccccc3s1)[C@H]1C(=O)O[C@H](c3ccccc3)[C@H](c3ccccc3)N1[C@@H]2c1ccc(OCCO)cc1", "composite z-score": -0.0028}
{"smiles": "CCOC(=O)C[C@H]1[C@H](OC(=O)c2ccc(C(=O)c3ccccc3)cc2)[C@@H](NC(=O)c2ccc(-c3ccccc3)cc2)c2cc(OCCCO)ccc2N1C(=O)c1ccccc1", "composite z-score": -0.11}
{"smiles": "COc1ccc([Si](C)(C)[C@@H]2[C@@H](CC(=O)N3Cc4ccccc4C[C@H]3CO)O[C@]3(C(=O)N(C)c4c(Br)cc(C)cc43)[C@H]2C)cc1", "composite z-score": -0.164}
{"smiles": "O=C1OCCC=C[C@H]2OC34C=CCN(CCN5CCOCC5)C(=O)[C@H]3N(CCCCCCO)C(=O)[C@@H]4C12", "note": "(some centres undefined)", "composite z-score": -0.167}
